{"source": "PubChem BioAssay (NCATS)", "note": "Inconclusive results are not listed. A number with no mark means an inactive call. Active and inactive are the calls of the source. The call rests on the fitted dose curve; in most records, active means well fitted inhibition curve with a large enough effect; inconclusive means small, poorly fitted or top-dose-only effect; inactive means no such curve, though single readings can be large or run the other way. Potency means the concentration at half of the fitted maximal effect."}
{"assay": "qHTS assay for measurement of the activity of small molecule inhibitors on Zika virus induced Caspase-3 activity in human iPSC derived neural progenitor cells (hNPCs) (AID 1224857); further: nearly all actives have a fitted effect of over 65% in size; on activity change, negative = inhibition: % of control where 0% means no effect", "settings": "hNPCs ZIKV-induced caspase-3/7, Caspase-Glo luminescence, 6 h; series mostly up to 45.7 µM; activity change, negative = inhibition: at the top concentration", "method_in_brief": "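In medium with heparin 2 ug/ml and cyclopamine 2 uM, hNPCs (350 cells/well) received compound for one hour and then Zika virus at 2 FFU/cell; caspase activity was measured by Caspase-Glo 3/7 luminescence 6 h post-infection.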", "units": {"activity change, negative = inhibition": "%"}}
{"smiles": "O=C(Nc1cccc(Br)c1)c1cccc(S(=O)(=O)N2CCCCCC2)c1", "activity change, negative = inhibition": -11.1}
{"smiles": "C[C@H]1[C@H](NC(=O)C(=NOC(C)(C)C(=O)O)c2csc(N)n2)C(=O)N1S(=O)(=O)O", "activity change, negative = inhibition": 14.7}
{"smiles": "COC1CCC(N(C(=O)C2CCC(C)CC2)c2cc(C3=CCCCC3)sc2C(=O)O)CC1", "note": "(configuration not stated)", "activity change, negative = inhibition": -0.496}
{"smiles": "CCCCCCCCCCCC1=C(O)C(=O)C=C(O)C1=O", "activity change, negative = inhibition": -36.5}
{"smiles": "Cc1c(O)cccc1C(=O)N[C@@H](CSc1ccccc1)[C@H](O)CN1C[C@H]2CCCC[C@@H]2C[C@@H]1C(=O)NC(C)(C)C", "activity change, negative = inhibition": 9.62}
{"smiles": "CNC(=O)c1ccc2cc(C3(O)CCn4cncc43)ccc2c1", "note": "(configuration not stated)", "activity change, negative = inhibition": 23}
{"smiles": "Cc1cccc(Nc2nc(-c3ccncc3)cs2)c1", "activity change, negative = inhibition": -12.6}
{"smiles": "CC(C)C(C)C=CC(C)C1CCC2C3=CC=C4CC(O)CCC4(C)C3CCC21C", "note": "(configuration not stated)", "activity change, negative = inhibition": 6.35}
{"smiles": "O=C1NC(=O)C(=Cc2ccc3nccnc3c2)S1", "Potency": "14.4 µM (active)"}
{"smiles": "Cc1nnc(C(C)C)n1C1C[C@H]2CC[C@@H](C1)N2CC[C@H](NC(=O)C1CCC(F)(F)CC1)c1ccccc1", "note": "(some centres not stated)", "activity change, negative = inhibition": 36.7}
{"smiles": "O=c1ccn([C@@H]2O[C@H](CO)[C@H](O)[C@H]2O)c(=O)[nH]1", "activity change, negative = inhibition": 18.8}
{"smiles": "C[C@]12CC[C@@H]3c4ccc(O)cc4C[C@@H](CCCCCCCCCS(=O)CCCC(F)(F)C(F)(F)F)[C@H]3[C@H]1CC[C@H]2O", "note": "(some centres not stated)", "activity change, negative = inhibition": 26}
{"smiles": "O=C1NC(=O)C(=Cc2cccc(C(F)(F)F)c2)S1", "activity change, negative = inhibition": 0.475}
{"smiles": "O=c1cc(-c2ccccc2)oc2cc(O)cc(O)c12", "Potency": "20.9 µM (active)"}
{"smiles": "COC[C@@H](c1ccc(C(F)(F)F)cc1)N1CCN(C2(C)CCN(C(=O)c3c(C)ncnc3C)CC2)C[C@H]1C", "activity change, negative = inhibition": 81.1}
{"smiles": "COc1cccc([C@@H](C)NCCCc2ccccc2Cl)c1", "activity change, negative = inhibition": 27.1}
{"smiles": "CN(C)CCC=C1c2ccccc2COc2ccc(CC(=O)O)cc21", "activity change, negative = inhibition": 27.2}
{"smiles": "NC(=O)c1ccc2nc(-c3ccc(Oc4ccc(Cl)cc4)cc3)[nH]c2c1", "activity change, negative = inhibition": -5.6}
{"smiles": "CCC(CC)[C@H](NC(C)=O)[C@@H]1[C@H](O)[C@@H](C(=O)O)C[C@@H]1N=C(N)N", "activity change, negative = inhibition": -11.6}
{"smiles": "COc1cc(N2CCC(N3CCN(C)CC3)CC2)ccc1Nc1ncnc(Nc2ccccc2S(=O)(=O)C(C)C)n1", "activity change, negative = inhibition": 23.8}
{"smiles": "O=C1c2ccccc2-[n+]2ccc3c([nH]c4ccccc43)c21", "Potency": "1.05 µM (active)"}
{"smiles": "CC(C(=O)O)c1ccc(-c2ccccc2)c(F)c1", "note": "(configuration not stated)", "Potency": "16.6 µM (active)"}
{"smiles": "COc1ccc2c3c1OC1C[C@@H](O)C=C[C@@]31CCN(C)C2", "note": "(some centres not stated)", "activity change, negative = inhibition": 13.6}
{"smiles": "CO[C@H]1C[C@@H]2CC[C@@H](C)[C@@](O)(O2)C(=O)C(=O)N2CCCC[C@@H]2C(=O)O[C@H]([C@H](C)C[C@@H]2CC[C@H](OP(C)(C)=O)[C@H](OC)C2)CC(=O)[C@H](C)C=C(C)[C@@H](O)[C@@H](OC)C(=O)[C@H](C)C[C@H](C)C=CC=CC=C1C", "activity change, negative = inhibition": 36.4}
{"smiles": "O=C1C[C@@H](c2ccc(O)cc2)Oc2cc(O)cc(O)c21", "Potency": "18.7 µM (active)"}
{"smiles": "O=C(Nc1c(Cl)cncc1Cl)c1ccc(OC(F)F)c(OCC2CC2)c1", "activity change, negative = inhibition": 33.9}
{"smiles": "CC(C)(C)OC(=O)N[C@H]1CCCCCC=C[C@@H]2C[C@@]2(C(=O)NS(=O)(=O)C2CC2)NC(=O)[C@@H]2C[C@@H](OC(=O)N3Cc4cccc(F)c4C3)CN2C1=O", "activity change, negative = inhibition": 28.6}
{"smiles": "CC(=NNC(=S)N1CCC1)c1ccccn1", "Potency": "16.6 µM (active)"}
{"smiles": "O=C(O)c1ccccc1C(=O)Nc1ccc(-c2ccccc2)cc1", "activity change, negative = inhibition": -26.2}
{"smiles": "CC=C(C)C(=O)O[C@H]1C(C)=C[C@]23C(=O)[C@@H](C=C(CO)[C@@H](O)[C@]12O)[C@H]1[C@@H](C[C@H]3C)C1(C)C", "activity change, negative = inhibition": 32.7}
{"smiles": "CN(C[C@@H]1COCCO1)S(=O)(=O)Nc1ccc2ccc3ncc(-c4cnn(C)c4)cc3c(=O)c2c1", "activity change, negative = inhibition": 37.4}
{"smiles": "O=C(OCC#CCSc1nnc(-c2cccc3ccccc23)o1)c1cc2ccccc2s1", "activity change, negative = inhibition": 35.8}
{"smiles": "NC[C@@H]1O[C@@H](O[C@H]2[C@@H](O)[C@H](O[C@@H]3[C@@H](O)[C@@H](N)C[C@H](N)[C@H]3O[C@H]3O[C@H](CN)[C@@H](O)[C@@H](O)[C@H]3N)O[C@H]2CO)[C@H](N)[C@@H](O)[C@@H]1O", "activity change, negative = inhibition": 65.1}
{"smiles": "Oc1ccc(C2CCN(c3ccnc4ccccc34)CC2)cc1O", "activity change, negative = inhibition": -7.09}
{"smiles": "CC1(C)O[C@H]2C[C@@H]3[C@H]4CCC5=CC(=O)C=C[C@]5(C)[C@@]4(F)[C@@H](O)C[C@]3(C)[C@]2(C(=O)CO)O1", "activity change, negative = inhibition": 15}
{"smiles": "O=C(NC1CCOCC1)c1ccc(-c2cc(-c3cn[nH]c3-c3ccccn3)ccn2)cc1", "activity change, negative = inhibition": 22.3}
{"smiles": "N#CC1(c2ccc(NC(=O)c3cccnc3NCc3ccncc3)cc2)CCCC1", "Potency": "16.6 µM (active)"}
